The full data set covers some 7,900 targets. This sample favours those with a hit. About 0.6% of all pairs of compound and target were hits.
Assays:
Experiment in all cases: log2 fold change, soluble protein after heating vs DMSO (PISA); higher = thermal stabilisation; K562 cells, 10 uM, 30 min; active = over 0.2 and 3.5 SD of the protein, either way, in both replicates (recomputed)
erlotinib = compound: C#Cc1cccc(Nc2ncnc3cc(OCCOC)c(OCCOC)cc23)c1 [erlotinib]
Method in brief: (§1)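 Values are thermal stability changes relative to control samples and are taken from duplicates. They are stated as log2 fold changes. Before quantification by TMTpro 16plex LC-MS/MS with equalised channel sums, K562 cells at 2×10^6 cells/mL were treated with 10 μM compound for 30 min, heated in aliquots for 3 min across 48°C-58°C, pooled, extracted in PBS with 0.5% NP-40 at 4°C, and centrifuged at 21,000xg for 90 min to give the soluble supernatant.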

[1] = compound: C/C(=N\NC(=O)C1=CC(=CC=C1)S(=O)(=O)N2CCOCC2)/C3=C(C=CC(=C3)Cl)O
Method in brief: as §1

[2] = compound: C1=CC(=C(C=C1Cl)C2=NC3=NC=CN=C3C(=N2)NC4=CC=NC=C4)F
Method in brief: as §1

[3] = compound: C1=CC(=CC=C1C2=NC3=C(N2)C=C(C=C3)C(=O)N)OC4=CC=C(C=C4)Cl
Method in brief: as §1

[4] = compound: C1=CC2=C(C=CC(=C2)/C=C\3/C(=O)NC(=NCC4=CC=CS4)S3)N=C1
Method in brief: as §1

[5] = compound: C1=CC2=NC=CN=C2C=C1/C=C/3\C(=O)NC(=O)S3
Method in brief: as §1

[6] = compound: C1=CC=C(C=C1)C2=NC(=C(N2)C3=CC=NC=C3)C4=CC(=C(C=C4)Cl)O
Method in brief: as §1

[7] = compound: C1=CC=C2C(=C1)C3=NNC4=CC=CC(=C43)C2=O
Method in brief: as §1

[8] = compound: C1CCN(C1)C(=O)NC2=CC=CC(=C2)NC3=NC=C(C(=N3)NCCC4=CN=CN4)Br
Method in brief: as §1

[9] = compound: C1CN(CCC1(CC2=CC=C(C=C2)Cl)N)C3=NC=NC4=C3C=CN4
Method in brief: as §1

Measured: log2 fold change

SEH1L isoform 1 (UniProt Q96EE3)
inactive: erlotinib 0.018 | [1] 0.073 | [2] 0.012 | [3] 0.043 | [4] 0.049 | [5] 0.064 | [6] 0 | [7] -0.06 | [8] -0.02 | [9] 0.035

RAD51 (UniProt Q06609)
inactive: erlotinib 0.29 | [1] 0.06 | [2] 0.044 | [3] 0.032 | [4] 0.067 | [5] 0.017 | [6] -0.025 | [7] -0.032 | [8] -0.014 | [9] 0.013

SCAF11 (UniProt Q99590)
UniProt Q99590, sequence (Q99590 whole entry, looked up): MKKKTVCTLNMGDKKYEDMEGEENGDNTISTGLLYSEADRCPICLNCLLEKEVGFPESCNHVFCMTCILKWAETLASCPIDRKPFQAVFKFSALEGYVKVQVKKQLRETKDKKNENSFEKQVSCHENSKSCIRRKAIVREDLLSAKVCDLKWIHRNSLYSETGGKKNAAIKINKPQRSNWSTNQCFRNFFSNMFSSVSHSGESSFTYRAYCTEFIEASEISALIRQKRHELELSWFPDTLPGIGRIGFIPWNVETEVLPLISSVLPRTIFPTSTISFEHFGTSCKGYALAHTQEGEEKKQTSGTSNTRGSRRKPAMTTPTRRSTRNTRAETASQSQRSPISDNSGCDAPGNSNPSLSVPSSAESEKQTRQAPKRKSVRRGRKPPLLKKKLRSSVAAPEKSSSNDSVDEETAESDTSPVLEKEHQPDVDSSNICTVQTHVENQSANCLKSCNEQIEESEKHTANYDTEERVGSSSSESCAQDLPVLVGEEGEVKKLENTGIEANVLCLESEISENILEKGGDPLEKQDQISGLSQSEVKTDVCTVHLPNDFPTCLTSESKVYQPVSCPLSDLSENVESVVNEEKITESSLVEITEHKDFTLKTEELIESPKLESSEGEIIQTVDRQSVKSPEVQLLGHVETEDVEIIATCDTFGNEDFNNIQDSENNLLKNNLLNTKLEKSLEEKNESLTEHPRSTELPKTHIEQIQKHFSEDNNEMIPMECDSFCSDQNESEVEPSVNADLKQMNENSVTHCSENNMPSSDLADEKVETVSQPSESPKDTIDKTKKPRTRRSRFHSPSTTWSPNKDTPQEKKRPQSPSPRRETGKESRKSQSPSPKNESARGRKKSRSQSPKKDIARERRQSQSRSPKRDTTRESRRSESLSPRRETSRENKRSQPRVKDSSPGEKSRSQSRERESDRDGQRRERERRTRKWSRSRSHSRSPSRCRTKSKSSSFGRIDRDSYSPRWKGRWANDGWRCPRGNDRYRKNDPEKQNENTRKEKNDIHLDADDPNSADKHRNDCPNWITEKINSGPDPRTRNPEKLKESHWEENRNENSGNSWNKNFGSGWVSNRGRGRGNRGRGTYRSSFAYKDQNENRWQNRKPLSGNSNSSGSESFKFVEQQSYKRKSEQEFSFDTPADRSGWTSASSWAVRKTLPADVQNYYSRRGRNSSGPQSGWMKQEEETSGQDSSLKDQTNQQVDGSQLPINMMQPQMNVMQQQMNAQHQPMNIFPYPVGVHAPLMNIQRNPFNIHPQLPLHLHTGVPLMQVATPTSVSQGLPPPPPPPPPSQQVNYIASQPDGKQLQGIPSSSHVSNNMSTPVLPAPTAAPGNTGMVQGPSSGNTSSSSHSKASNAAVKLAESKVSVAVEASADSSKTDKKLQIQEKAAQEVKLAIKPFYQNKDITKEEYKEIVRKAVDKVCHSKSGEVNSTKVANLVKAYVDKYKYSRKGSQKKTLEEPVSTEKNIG
inactive: erlotinib -0.074 | [1] -0.09 | [2] -0.16 | [3] 0.03 | [4] -0.134 | [5] -0.076 | [6] -0.014 | [7] -0.068 | [8] 0.125 | [9] -0.035

RAB9A (UniProt P51151)
inactive: erlotinib 0.037 | [1] 0.05 | [2] 0.017 | [3] 0.016 | [4] 0.046 | [5] -0.022 | [6] -0.005 | [7] -0.01 | [8] 0.017 | [9] 0.056

RAVER1 (UniProt E9PAU2)
inactive: erlotinib 0.218 | [1] 0.403 | [2] 0.042 | [3] 0.009 | [4] 0.002 | [5] -0.06 | [6] 0.257 | [7] -0.084 | [8] -0.05 | [9] -0.011

RPTOR (UniProt Q8N122)
inactive: erlotinib -0.034 | [1] 0.075 | [2] 0.036 | [3] -0.037 | [4] 0.039 | [5] 0.003 | [6] -0.038 | [7] -0.031 | [8] -0.042 | [9] -0.027

RDH11 (UniProt Q8TC12)
inactive: erlotinib -0.007 | [1] -0.03 | [2] 0.102 | [3] 0.068 | [4] 0.084 | [5] -0.1 | [6] 0.029 | [7] 0.04 | [8] -0.044 | [9] -0.043

RDH10 (UniProt Q8IZV5)
inactive: erlotinib 0.122 | [1] 0.065 | [2] 0.024 | [3] 0.003 | [4] 0.204 | [5] -0.035 | [6] 0.077 | [7] 0.039 | [8] -0.008 | [9] 0.235

RHOXF2 (UniProt Q9BQY4)
inactive: erlotinib -0.067 | [1] -0.137 | [2] -0.002 | [3] 0.003 | [4] -0.06 | [5] 0.054 | [6] 0.06 | [7] -0.026 | [8] 0.036 | [9] 0.011

RETSAT (UniProt Q6NUM9)
UniProt Q6NUM9, sequence (Q6NUM9 whole entry, looked up): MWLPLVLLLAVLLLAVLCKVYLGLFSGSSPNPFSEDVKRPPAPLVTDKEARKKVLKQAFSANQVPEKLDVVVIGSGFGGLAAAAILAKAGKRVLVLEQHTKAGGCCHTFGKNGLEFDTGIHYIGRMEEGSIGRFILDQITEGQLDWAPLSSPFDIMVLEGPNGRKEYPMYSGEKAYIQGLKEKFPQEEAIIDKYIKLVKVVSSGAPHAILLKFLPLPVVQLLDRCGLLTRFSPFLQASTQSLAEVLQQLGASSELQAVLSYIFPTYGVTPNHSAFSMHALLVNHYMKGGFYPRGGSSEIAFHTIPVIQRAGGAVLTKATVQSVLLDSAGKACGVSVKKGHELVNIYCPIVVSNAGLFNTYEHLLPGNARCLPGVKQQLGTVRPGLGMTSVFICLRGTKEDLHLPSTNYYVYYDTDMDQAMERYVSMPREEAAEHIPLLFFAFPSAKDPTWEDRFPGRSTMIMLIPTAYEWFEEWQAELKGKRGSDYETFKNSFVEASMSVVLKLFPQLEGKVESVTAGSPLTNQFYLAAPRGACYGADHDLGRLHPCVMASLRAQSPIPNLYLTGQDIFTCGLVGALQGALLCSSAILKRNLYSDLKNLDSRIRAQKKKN
inactive: erlotinib 0.044 | [1] -0.149 | [2] 0.132 | [4] 0.052 | [5] 0.002 | [6] 0.056 | [7] 0.144 | [8] -0.126 | [9] 0.194
active: [3] 0.502

SASH1 (UniProt O94885)
inactive: erlotinib -0.013 | [1] 0.12 | [2] 0.145 | [3] -0.01 | [4] -0.104 | [5] -0.009 | [6] 0.005 | [7] 0.107 | [8] -0.041 | [9] -0.079

RAC1 (UniProt P63000)
inactive: erlotinib -0.066 | [1] -0.062 | [2] -0.003 | [3] 0.053 | [4] -0.194 | [5] 0.015 | [6] 0.048 | [7] -0.05 | [8] 0.017 | [9] 0.005

RAB5IF isoform 5 (UniProt Q9BUV8)
UniProt Q9BUV8, sequence (Q9BUV8 whole entry, looked up): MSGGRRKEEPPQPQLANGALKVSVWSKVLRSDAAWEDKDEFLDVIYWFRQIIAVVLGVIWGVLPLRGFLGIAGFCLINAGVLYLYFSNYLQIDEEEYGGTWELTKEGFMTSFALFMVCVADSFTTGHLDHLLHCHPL
inactive: erlotinib 0.071 | [1] 0.093 | [2] 0.098 | [3] 0.055 | [4] -0.061 | [5] 0.112 | [7] 0.036 | [8] 0.027 | [9] 0.267
active: [6] 0.373

RNASET2 (UniProt O00584)
inactive: erlotinib 0.027 | [1] -0.007 | [2] -0.006 | [3] 0.002 | [4] 0.012 | [5] -0.014 | [6] -0.001 | [7] -0.027 | [8] 0.034 | [9] 0.052

SFXN5 (UniProt Q8TD22)
inactive: erlotinib -0.077 | [1] 0.09 | [2] -0.02 | [3] 0.082 | [4] -0.003 | [5] 0.023 | [6] 0.081 | [7] -0.001 | [8] -0.066 | [9] -0.045

RBM33 (UniProt Q96EV2)
UniProt Q96EV2, sequence (Q96EV2 whole entry, looked up): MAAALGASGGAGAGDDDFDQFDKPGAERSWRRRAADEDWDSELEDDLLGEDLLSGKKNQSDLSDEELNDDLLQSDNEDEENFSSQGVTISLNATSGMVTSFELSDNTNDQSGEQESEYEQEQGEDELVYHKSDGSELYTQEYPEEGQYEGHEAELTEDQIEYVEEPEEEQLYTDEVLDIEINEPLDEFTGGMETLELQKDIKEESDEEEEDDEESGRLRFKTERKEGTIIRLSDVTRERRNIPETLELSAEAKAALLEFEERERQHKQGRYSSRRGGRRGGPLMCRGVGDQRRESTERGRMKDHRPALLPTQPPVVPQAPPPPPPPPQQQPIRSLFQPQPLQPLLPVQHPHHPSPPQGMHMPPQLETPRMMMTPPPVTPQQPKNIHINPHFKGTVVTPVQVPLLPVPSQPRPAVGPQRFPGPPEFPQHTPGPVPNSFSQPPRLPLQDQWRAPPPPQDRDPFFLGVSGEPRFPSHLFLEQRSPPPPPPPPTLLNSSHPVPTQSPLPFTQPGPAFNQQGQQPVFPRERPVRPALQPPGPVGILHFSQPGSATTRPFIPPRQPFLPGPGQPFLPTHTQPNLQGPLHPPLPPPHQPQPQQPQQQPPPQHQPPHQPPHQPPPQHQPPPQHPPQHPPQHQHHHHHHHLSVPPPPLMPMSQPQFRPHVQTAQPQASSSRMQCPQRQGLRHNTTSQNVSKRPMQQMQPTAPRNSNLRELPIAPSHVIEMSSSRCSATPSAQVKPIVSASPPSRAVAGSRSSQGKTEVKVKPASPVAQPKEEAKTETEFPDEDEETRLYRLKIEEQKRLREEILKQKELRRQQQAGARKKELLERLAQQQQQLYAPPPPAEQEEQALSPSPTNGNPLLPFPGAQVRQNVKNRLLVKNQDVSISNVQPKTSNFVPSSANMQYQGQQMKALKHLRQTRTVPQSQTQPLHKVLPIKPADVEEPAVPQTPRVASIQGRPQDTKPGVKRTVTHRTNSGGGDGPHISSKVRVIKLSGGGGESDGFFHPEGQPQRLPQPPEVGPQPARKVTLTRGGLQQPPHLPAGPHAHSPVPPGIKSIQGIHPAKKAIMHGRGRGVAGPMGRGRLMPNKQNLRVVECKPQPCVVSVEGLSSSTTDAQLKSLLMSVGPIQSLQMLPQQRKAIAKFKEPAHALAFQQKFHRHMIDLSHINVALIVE
inactive: erlotinib 0.017 | [1] 0.04 | [2] -0.022 | [3] -0.011 | [4] 0 | [5] 0.01 | [6] 0.001 | [7] -0.114 | [8] 0.034 | [9] 0.038

RPS2 (UniProt P15880)
inactive: erlotinib -0.199 | [1] -0.138 | [2] -0.323 | [3] 0.047 | [4] -0.1 | [5] -0.039 | [6] -0.064 | [7] -0.041 | [8] 0.086 | [9] -0.162

RBM26 isoform 2 (UniProt Q5T8P6)
inactive: erlotinib 0.174 | [1] 0.216 | [2] 0.25 | [3] -0.004 | [4] -0.018 | [5] 0 | [6] 0.113 | [7] 0.002 | [8] -0.027 | [9] 0.012

RFC3 (UniProt P40938)
inactive: erlotinib -0.04 | [1] 0.108 | [2] 0.033 | [3] 0.005 | [4] 0.066 | [5] 0.007 | [6] 0.046 | [7] 0.046 | [8] -0.06 | [9] 0.054

SLC1A5 (UniProt Q15758)
inactive: erlotinib -0.001 | [1] 0.003 | [2] 0.043 | [3] 0.002 | [4] -0.051 | [5] 0.006 | [6] 0.075 | [7] -0.046 | [8] -0.052 | [9] 0.089

RALY (UniProt Q9UKM9)
inactive: erlotinib 0.018 | [1] -0.072 | [2] -0.541 | [3] 0.189 | [4] -0.144 | [5] 0.154 | [6] -0.11 | [7] 0.038 | [8] 0.008 | [9] -0.22

ROCK1 (UniProt Q13464)
UniProt Q13464, sequence (Q13464 whole entry, looked up): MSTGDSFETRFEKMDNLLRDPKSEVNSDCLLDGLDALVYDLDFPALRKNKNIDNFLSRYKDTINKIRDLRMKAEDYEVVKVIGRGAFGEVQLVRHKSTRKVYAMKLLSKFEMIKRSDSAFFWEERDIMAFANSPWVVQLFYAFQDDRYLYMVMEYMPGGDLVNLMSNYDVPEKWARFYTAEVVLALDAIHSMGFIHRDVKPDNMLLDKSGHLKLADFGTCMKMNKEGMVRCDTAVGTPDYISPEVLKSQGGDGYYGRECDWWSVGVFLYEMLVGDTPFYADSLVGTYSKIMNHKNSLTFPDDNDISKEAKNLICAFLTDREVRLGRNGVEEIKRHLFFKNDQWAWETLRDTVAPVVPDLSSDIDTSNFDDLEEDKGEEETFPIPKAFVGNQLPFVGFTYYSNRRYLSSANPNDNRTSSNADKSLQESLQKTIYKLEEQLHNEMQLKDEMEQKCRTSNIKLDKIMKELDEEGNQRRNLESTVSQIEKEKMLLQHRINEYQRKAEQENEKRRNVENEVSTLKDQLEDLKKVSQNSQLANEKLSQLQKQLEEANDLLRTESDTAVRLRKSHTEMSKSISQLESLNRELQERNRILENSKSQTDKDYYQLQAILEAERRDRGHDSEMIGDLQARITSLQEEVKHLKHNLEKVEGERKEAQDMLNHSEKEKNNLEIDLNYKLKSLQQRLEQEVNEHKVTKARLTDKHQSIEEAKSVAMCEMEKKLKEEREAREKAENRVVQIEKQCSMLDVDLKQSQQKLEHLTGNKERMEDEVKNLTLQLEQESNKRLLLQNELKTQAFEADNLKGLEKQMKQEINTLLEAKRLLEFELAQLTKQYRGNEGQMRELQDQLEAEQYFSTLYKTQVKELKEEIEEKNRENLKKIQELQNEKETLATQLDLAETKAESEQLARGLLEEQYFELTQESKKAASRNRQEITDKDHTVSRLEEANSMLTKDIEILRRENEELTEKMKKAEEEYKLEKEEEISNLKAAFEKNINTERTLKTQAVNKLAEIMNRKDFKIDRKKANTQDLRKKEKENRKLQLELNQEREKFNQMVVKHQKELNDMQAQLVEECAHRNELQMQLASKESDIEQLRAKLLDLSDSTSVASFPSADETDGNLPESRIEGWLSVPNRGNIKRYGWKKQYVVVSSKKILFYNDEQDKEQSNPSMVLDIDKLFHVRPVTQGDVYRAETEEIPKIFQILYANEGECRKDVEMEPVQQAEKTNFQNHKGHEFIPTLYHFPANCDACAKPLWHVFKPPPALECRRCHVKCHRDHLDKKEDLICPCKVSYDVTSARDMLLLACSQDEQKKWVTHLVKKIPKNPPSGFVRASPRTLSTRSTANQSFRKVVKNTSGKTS
inactive: erlotinib 0.049 | [1] -0.025 | [2] 0.042 | [3] -0.007 | [4] 0.199 | [5] 0.027 | [6] -0.007 | [7] -0.018 | [8] 0.032 | [9] 0.205

SCAMP2 (UniProt O15127)
UniProt O15127, sequence (O15127 whole entry, looked up): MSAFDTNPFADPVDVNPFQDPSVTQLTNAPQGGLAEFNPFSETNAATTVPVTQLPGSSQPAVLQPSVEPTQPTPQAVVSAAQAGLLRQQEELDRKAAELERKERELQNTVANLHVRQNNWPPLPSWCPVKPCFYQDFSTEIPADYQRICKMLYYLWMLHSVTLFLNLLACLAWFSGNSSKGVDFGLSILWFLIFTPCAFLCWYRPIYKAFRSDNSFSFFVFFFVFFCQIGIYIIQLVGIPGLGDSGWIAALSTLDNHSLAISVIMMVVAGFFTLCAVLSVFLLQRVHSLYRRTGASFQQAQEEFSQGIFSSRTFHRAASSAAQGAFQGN
inactive: erlotinib 0.014 | [1] 0.141 | [2] 0.081 | [3] 0.011 | [4] -0.154 | [5] 0.063 | [6] 0.055 | [7] 0.057 | [8] -0.116 | [9] 0.087

SLC19A1 (UniProt P41440)
inactive: erlotinib -0.023 | [1] 0.029 | [2] 0.159 | [3] 0.022 | [4] -0.006 | [5] 0.103 | [6] 0.118 | [7] -0.008 | [8] -0.009 | [9] 0.08

RRP12 (UniProt Q5JTH9)
inactive: erlotinib 0.074 | [1] -0.3 | [2] -0.172 | [3] 0.028 | [4] -0.04 | [5] 0.038 | [6] 0.166 | [7] 0.205 | [8] 0.079 | [9] 0.054

SH3GL1 (UniProt Q99961)
inactive: erlotinib 0.024 | [1] 0.068 | [2] 0.013 | [3] 0.003 | [4] 0.058 | [5] 0.022 | [6] 0.019 | [7] 0.004 | [8] -0.047 | [9] -0.045

RABGAP1L isoform 3 (UniProt Q5R372)
inactive: erlotinib 0.087 | [1] 0.052 | [2] 0.161 | [3] -0.021 | [4] 0.029 | [5] 0.033 | [6] -0.001 | [7] 0.035 | [8] 0.004 | [9] 0.007
